Measured values published in PubChem BioAssay (NCI).
This is part of a sample that, as a whole, favours compounds with a hit. Of some 79,000 tested, about 15% had one in any assay. A number with no mark means an inactive call. Calls of active or inactive are those of the source. Cut-off read from the data, not from the text of the source: active = growth inhibition above about 70%; inactive = the rest.

Experiments:
[1] = NCI Yeast Anticancer Drug Screen. Data for the mec2-1 strain (AID 157); conditions: S. cerevisiae mec2-1 strain, active compounds read high
Method in brief: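 Growth inhibition is read against vehicle-treated controls after compound exposure of the mec2-1 yeast strain, which is defective in DNA damage repair or cell cycle control.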

[2] = NCI Yeast Anticancer Drug Screen. Data for the sgs1 mgt1 strain (AID 161);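 note: 0% = growth of cultures given vehicle only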; conditions: S. cerevisiae sgs1 mgt1 strain, active compounds read high
Method in brief: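 Growth of a repair-deficient yeast mutant was monitored after compound treatment and expressed as inhibition relative to vehicle-treated cultures.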

[3] = NCI Yeast Anticancer Drug Screen. Data for the cln2 rad14 strain (AID 165);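 note: 0% = growth equal to vehicle treated cultures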; conditions: S. cerevisiae cln2 rad14 strain, active compounds read high
Method in brief: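 Growth inhibition, relative to vehicle-treated controls, is the read-out. The test organism is a yeast strain with defined genetic alterations, cln2 rad14.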

[4] = NCI Yeast Anticancer Drug Screen. Data for the bub3 strain (AID 167); conditions: S. cerevisiae bub3 mutant strain, active compounds read high
Method in brief: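 Readout: yeast growth inhibition, expressed relative to vehicle-only wells. The test organism is a mutant strain from a panel with lesions in DNA repair or checkpoint genes.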

[5] = NCI Yeast Anticancer Drug Screen. Data for the wt2 strain (AID 169);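 note: 0% = growth of vehicle-treated yeast cultures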; conditions: S. cerevisiae wt2 strain growth inhibition, active compounds read high
Method in brief: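 Compound exposure of yeast; growth compared with vehicle controls; inhibition reported.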

[6] = NCI Yeast Anticancer Drug Screen. Data for the mlh1 strain (AID 171);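 note: 0% = growth of vehicle-treated control cultures of the same strain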; conditions: S. cerevisiae mlh1 strain growth inhibition, active compounds read high
Method in brief: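 Compounds are applied to a genetically altered yeast strain, and its growth is compared with that of vehicle-treated cultures to give percent inhibition.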

[7] = NCI Yeast Anticancer Drug Screen. Data for the sgs1 strain (AID 173);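 note: 0% = growth of vehicle-only control cultures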; conditions: S. cerevisiae sgs1 mutant, active compounds read high
Method in brief: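 Compounds applied to genetically altered yeast; growth compared with vehicle-treated cultures to give % inhibition.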

[8] = NCI Yeast Anticancer Drug Screen. Data for the mlh1 rad18 strain (AID 175); conditions: S. cerevisiae mlh1 rad18 strain growth inhibition, active compounds read high
Method in brief: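 Cells of a genetically altered yeast strain, deficient in DNA damage repair, were treated with compound. Their growth was then compared with that of vehicle-treated cultures to give inhibition.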

[9] = NCI Yeast Anticancer Drug Screen. Data for the rad18 strain (AID 177); conditions: S. cerevisiae rad18 mutant growth inhibition, active compounds read high
Method in brief: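 Compounds are applied to a repair-deficient yeast strain, and growth is compared with that of vehicle-treated cultures to give percent inhibition.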

[10] = NCI Yeast Anticancer Drug Screen. Data for the rad52 strain (AID 147);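 note: 0% = growth of vehicle-treated control cultures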; conditions: S. cerevisiae rad52 mutant growth inhibition, active compounds read high
Method in brief: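 DNA repair-defective yeast; compound exposure; growth scored against vehicle controls.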

[11] = NCI Yeast Anticancer Drug Screen. Data for the wt1 strain (AID 149);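 note: 0% = growth of vehicle-treated wt1 cultures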; conditions: S. cerevisiae wt1 strain (SPY 50644) growth inhibition, active compounds read high
Method in brief: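 Growth inhibition read against vehicle controls after compound exposure of the wt1 yeast strain.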

[12] = NCI Yeast Anticancer Drug Screen. Data for the mgt1 strain (AID 153); conditions: S. cerevisiae mgt1 mutant growth inhibition, active compounds read high
Method in brief: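 Growth inhibition relative to vehicle controls was scored for the mgt1 yeast strain after compound exposure.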

[13] = NCI Yeast Anticancer Drug Screen. Data for the rad50 strain (AID 155);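 note: 0% = growth of vehicle-only cultures of the same strain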; conditions: S. cerevisiae rad50 strain growth inhibition, active compounds read high
Method in brief: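 Readout: growth inhibition relative to vehicle-treated cultures. Compound exposure was carried out in a genetically defined yeast strain deficient in DNA damage repair.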

[14] = NCI Yeast Anticancer Drug Screen. Data for the rad14 strain (AID 159);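 note: 0% = growth of vehicle-treated control cultures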; conditions: S. cerevisiae rad14 strain growth inhibition, active compounds read high
Method in brief: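 Growth inhibition vs vehicle controls; genetically altered yeast strain (DNA damage repair defect) treated with test compounds.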

[15] = NCI Yeast Anticancer Drug Screen. Data for the CLN2oe strain (AID 163);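 note: 0% = growth of vehicle-only control cultures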; conditions: S. cerevisiae CLN2oe strain, active compounds read high
Method in brief: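 Compound-treated yeast; growth vs vehicle ctrl = % inhibition. Genetically altered strain (cell-cycle control).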

[16] = at 5.0 µM (retest, dose inferred, filed as 0.5)
[17] = at 50.0 µM (retest, dose inferred, filed as 5.0)

With CC(=O)Oc1ccc2c(c1)Cc1cc(N3C(=O)C=CC3=O)ccc1-2 the growth inhibition [1, 16] was 44%, the growth inhibition ([1]; at 11.0 µM) was 72% (active) and the growth inhibition ([1]; at 33.0 µM) was 97% (active). The growth inhibition [1, 17] was 99% (active), the growth inhibition ([1]; at 50.0 µM) was 47.7% and the growth inhibition ([1]; at 100.0 µM) was 97% (active). The growth inhibition [2, 16] was 17%, the growth inhibition [2, 17] was 99% (active) and the growth inhibition ([2]; at 50.0 µM) was 58.2%. For the same molecule, the growth inhibition [3, 16] was 7%, the growth inhibition [3, 17] was 98% (active) and the growth inhibition ([3]; at 50.0 µM) was 24.2%. For the same molecule, the growth inhibition ([4]; at 1.2 µM) was -9%, the growth inhibition ([4]; at 3.7 µM) was 1% and the growth inhibition [4, 16] was 8%. The growth inhibition ([4]; at 11.0 µM) was 37%, the growth inhibition ([4]; at 33.0 µM) was 94% (active) and the growth inhibition [4, 17] was 98% (active). The growth inhibition ([4]; at 50.0 µM) was 48.6%, the growth inhibition ([4]; at 100.0 µM) was 97% (active) and the growth inhibition ([5]; at 1.2 µM) was 1%. For the same molecule, the growth inhibition ([5]; at 3.7 µM) was 15%, the growth inhibition ([5]; at 11.0 µM) was 46% and the growth inhibition ([5]; at 33.0 µM) was 98% (active). The growth inhibition ([5]; at 100.0 µM) was 96% (active), the growth inhibition ([6]; at 1.2 µM) was 13% and the growth inhibition ([6]; at 3.7 µM) was 24%. The growth inhibition ([6]; at 11.0 µM) was 74% (active), the growth inhibition ([6]; at 33.0 µM) was 98% (active) and the growth inhibition ([6]; at 100.0 µM) was 97% (active). The growth inhibition ([7]; at 1.2 µM) was 16%, the growth inhibition ([7]; at 3.7 µM) was 33% and the growth inhibition ([7]; at 11.0 µM) was 79% (active). For the same molecule, the growth inhibition ([7]; at 33.0 µM) was 98% (active), the growth inhibition ([7]; at 100.0 µM) was 97% (active) and the growth inhibition [8, 16] was 67%. For the same molecule, the growth inhibition [8, 17] was 98% (active), the growth inhibition ([8]; at 50.0 µM) was 40.6% and the growth inhibition ([9]; at 1.2 µM) was 10%. The growth inhibition ([9]; at 3.7 µM) was 30%, the growth inhibition ([9]; at 11.0 µM) was 85% (active) and the growth inhibition ([9]; at 33.0 µM) was 96% (active). For the same molecule, the growth inhibition ([9]; at 100.0 µM) was 95% (active).
In the case of COc1ccc2nc(CCc3ccccc3)ccc2c1, the growth inhibition ([10]; at 1.2 µM) is reported as -18%, the growth inhibition ([10]; at 3.7 µM) is reported as -25% and the growth inhibition ([10]; at 11.0 µM) is reported as -14%. For the same molecule, the growth inhibition ([10]; at 33.0 µM) was -7%, the growth inhibition ([10]; at 100.0 µM) was 96% (active) and the growth inhibition ([11]; at 1.2 µM) was -5%. For the same molecule, the growth inhibition ([11]; at 3.7 µM) was -7%, the growth inhibition ([11]; at 11.0 µM) was -1% and the growth inhibition ([11]; at 33.0 µM) was -7%. The growth inhibition ([11]; at 100.0 µM) was 96% (active), the growth inhibition ([12]; at 1.2 µM) was -9% and the growth inhibition ([12]; at 3.7 µM) was -7%. It also gave a growth inhibition ([12]; at 11.0 µM) of -6%, a growth inhibition ([12]; at 33.0 µM) of -5% and a growth inhibition ([12]; at 100.0 µM) of 35%. It also gave a growth inhibition ([13]; at 1.2 µM) of -20%, a growth inhibition ([13]; at 3.7 µM) of -21% and a growth inhibition [13, 16] of -6%. It also gave a growth inhibition ([13]; at 11.0 µM) of -27%, a growth inhibition ([13]; at 33.0 µM) of -8% and a growth inhibition [13, 17] of 55%. For the same molecule, the growth inhibition ([13]; at 50.0 µM) was 69.3%, the growth inhibition ([13]; at 100.0 µM) was 94% (active) and the growth inhibition ([1]; at 1.2 µM) was -7%. For the same molecule, the growth inhibition ([1]; at 3.7 µM) was -5%, the growth inhibition [1, 16] was -7% and the growth inhibition ([1]; at 11.0 µM) was -8%. For the same molecule, the growth inhibition ([1]; at 33.0 µM) was -11%, the growth inhibition [1, 17] was 81% (active) and the growth inhibition ([1]; at 50.0 µM) was 84.7% (active). For the same molecule, the growth inhibition ([1]; at 100.0 µM) was 50%, the growth inhibition ([14]; at 1.2 µM) was 3% and the growth inhibition ([14]; at 3.7 µM) was -8%. The growth inhibition ([14]; at 11.0 µM) was 11%, the growth inhibition ([14]; at 33.0 µM) was 2% and the growth inhibition ([14]; at 100.0 µM) was 95% (active). For the same molecule, the growth inhibition [2, 16] was 5%, the growth inhibition [2, 17] was 87% (active) and the growth inhibition ([2]; at 50.0 µM) was 84.1% (active). It also gave a growth inhibition ([15]; at 1.2 µM) of -12%, a growth inhibition ([15]; at 3.7 µM) of -13% and a growth inhibition ([15]; at 11.0 µM) of -18%. It also gave a growth inhibition ([15]; at 33.0 µM) of -16%, a growth inhibition ([15]; at 100.0 µM) of 20% and a growth inhibition [3, 16] of -6%. The growth inhibition [3, 17] was -1%, the growth inhibition ([3]; at 50.0 µM) was -7.95% and the growth inhibition ([4]; at 1.2 µM) was -6%. The growth inhibition ([4]; at 3.7 µM) was 6%, the growth inhibition [4, 16] was 14% and the growth inhibition ([4]; at 11.0 µM) was 12%. The growth inhibition ([4]; at 33.0 µM) was 34%, the growth inhibition [4, 17] was 78% (active) and the growth inhibition ([4]; at 50.0 µM) was 87.7% (active). For the same molecule, the growth inhibition ([4]; at 100.0 µM) was 88% (active), the growth inhibition ([5]; at 1.2 µM) was 5% and the growth inhibition ([5]; at 3.7 µM) was 4%. For the same molecule, the growth inhibition ([5]; at 11.0 µM) was 20%, the growth inhibition ([5]; at 33.0 µM) was 39% and the growth inhibition ([5]; at 100.0 µM) was 99% (active). It also gave a growth inhibition ([6]; at 1.2 µM) of -15%, a growth inhibition ([6]; at 3.7 µM) of -10% and a growth inhibition ([6]; at 11.0 µM) of -12%. For the same molecule, the growth inhibition ([6]; at 33.0 µM) was -14%, the growth inhibition ([6]; at 100.0 µM) was 91% (active) and the growth inhibition ([7]; at 1.2 µM) was -24%. For the same molecule, the growth inhibition ([7]; at 3.7 µM) was -17%, the growth inhibition ([7]; at 11.0 µM) was -3% and the growth inhibition ([7]; at 33.0 µM) was 21%. The growth inhibition ([7]; at 100.0 µM) was 96% (active), the growth inhibition [8, 16] was -6% and the growth inhibition [8, 17] was 70% (active). The growth inhibition ([8]; at 50.0 µM) was 30.9%, the growth inhibition ([9]; at 1.2 µM) was -11% and the growth inhibition ([9]; at 3.7 µM) was -12%. The growth inhibition ([9]; at 11.0 µM) was -13%, the growth inhibition ([9]; at 33.0 µM) was -19% and the growth inhibition ([9]; at 100.0 µM) was 92% (active).
